Test results as given in PubChem BioAssay AID1851 (National Center for Advancing Translational Sciences (NCATS), 2009).
Screen size: about 16,000 compounds; about 5,800 (36%) were called active. Another 23% or so got no clear call; they are omitted. The list shows a part of the results. Unmarked numbers belong to inactive results. The call rests on the fitted dose curve; in most records, active means well fitted curve in the direction sought with a large enough effect; inconclusive means small, poorly fitted or top-dose-only effect, or effect the other way; inactive means no such curve, though single readings can be large or run the other way.

Biological target: Cytochrome P450 2C19 (Homo sapiens) (UniProt P33261)
Experiment: Cytochrome panel assay with activity outcomes
Conditions: recombinant CYP, pro-luciferin dealkylation, luminescence, p450-cyp2c19; series mostly up to 57.1 µM; activity, negative = inhibition: at the top concentration
On the % scale 0 is the no-effect control and ±100 the full control effect.

Cytochrome P450 2C19 (Homo sapiens), sequence (P33261 whole entry, looked up): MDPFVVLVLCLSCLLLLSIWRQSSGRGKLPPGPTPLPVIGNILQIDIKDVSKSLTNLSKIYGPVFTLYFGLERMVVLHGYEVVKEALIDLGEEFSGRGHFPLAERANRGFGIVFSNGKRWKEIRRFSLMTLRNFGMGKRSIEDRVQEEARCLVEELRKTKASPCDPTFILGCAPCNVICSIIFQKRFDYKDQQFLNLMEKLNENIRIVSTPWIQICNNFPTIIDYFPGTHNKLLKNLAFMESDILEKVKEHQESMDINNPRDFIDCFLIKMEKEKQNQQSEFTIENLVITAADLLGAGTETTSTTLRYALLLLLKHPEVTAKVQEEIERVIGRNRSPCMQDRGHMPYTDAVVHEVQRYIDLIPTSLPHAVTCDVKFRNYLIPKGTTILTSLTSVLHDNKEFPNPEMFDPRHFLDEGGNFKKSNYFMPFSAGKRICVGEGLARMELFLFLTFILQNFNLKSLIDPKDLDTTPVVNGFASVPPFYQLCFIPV

SMILES | activity, negative = inhibition | AC50
C(#CCN1CCCC1)CN1CCCC1 | -1.49% [at 25.6 µM] | 
C[C@H](Br)C(=O)N[C@H](CO)C(=O)O | 4.64% [at 11.4 µM] | 
C[C@H](c1ccccc1)N1CCN([C@@H](C)c2ccccc2)CC1 | -29.5% [at 11.4 µM] | 
COc1ccc(-n2nc(C(F)(F)F)cc2-c2ccc(Cl)cc2)cc1 |  | 7.94 µM (active)
NC[C@@H](Cc1ccccc1)P(=O)(O)O | -0.815% [at 11.4 µM] | 
CC(=O)OCC1=C(C(=O)O)N2C(=O)[C@@H](N)[C@@H]2SC1 | 12.6% [at 25.6 µM] | 
CC(=O)N1CC[N+](C)(C)CC1 | -17.8% | 
O=C(NCP(=O)(O)O)c1cccnc1 | 26.5% [at 11.4 µM] | 
C[C@](N)(CCP(=O)(O)O)C(=O)O | -26.4% | 
CN(C(=O)Cc1ccc(Cl)c(Cl)c1)[C@H](CN1CCCC1)c1ccccc1 |  | 0.316 µM (active)
CC(C)(O)/C=C\C(=O)[C@](C)(O)[C@H]1[C@H](O)C[C@]2(C)[C@@H]3CC=C4[C@@H](C=C(O)C(=O)C4(C)C)[C@]3(C)C(=O)C[C@@]12C | -7.19% [at 11.4 µM] | 
CC12CN3CC(C)(CN(C1)C31CCSCC1)C2=O | -1.25% | 
Cc1sc2c(c1C)C(c1ccc(C(C)(C)C)cc1)=NCC(=O)N2CC(=O)Nc1nccs1 |  | 6.31 µM (active)
COc1cc(CCN)c(OC)c(OC)c1 | 70.8% [at 11.4 µM] | 
CC1(C)[C@@H]2CC[C@]1(C)CN(CCC[N+](C)(C)C)C2 | 6.07% [at 11.4 µM] | 
COCCCn1c(N)c(C(=O)Nc2sc3c(c2C(=O)OC)CCCC3)c2nc3ccccc3nc21 |  | 3.55 µM (active)
c1cc(CCN2CCCCC2)ccn1 | 9.84% [at 11.4 µM] | 
Cc1ccccc1OCCN=Cc1c(O)n(C)c(=O)n(C)c1=O |  | 10 µM (active)
COC(=O)c1cc2c(cn1)[nH]c1ccccc12 |  | 3.98 µM (active)
C=C[C@@H]1CN2CC[C@H]1C[C@H]2[C@H](O)c1ccnc2ccccc12 | 44.5% [at 11.4 µM] | 
CCOC(=O)c1c(NC(=O)C(c2ccccc2)c2ccccc2)sc2c1C1CCN2CC1 |  | 3.55 µM (active)

SMILES | activity, negative = inhibition | AC50
NCCc1ccc(S(=O)(=O)O)cc1[N+](=O)[O-] | -6.86% [at 11.4 µM] | 
CP(=O)(O)C1=CCNCC1 | -20.7% | 
c1ccc2c(N3CCNCC3)cccc2c1 | 41% | 
CN1[C@@H](C[C@@H](O)c2ccccc2)CCC[C@@H]1C[C@H](O)c1ccccc1 | 35.4% [at 25.6 µM] | 
C[C@@H](O)CN(CCN(C[C@@H](C)O)C[C@@H](C)O)C[C@@H](C)O.O=[N+]([O-])O.[Cu] |  | 0.398 µM (active)
CN(C)CCN(C)CCc1ccc(Cl)c(Cl)c1 |  | 10 µM (active)
CC(C)(C)CC(=O)NC(=S)Nc1ccccc1C(F)(F)F |  | 3.16 µM (active)
CC[N+](C)(C)c1cccc(O)c1 | -25.1% [at 25.6 µM] | 
O=C(OC1CCN(CCCl)CC1)C(c1ccccc1)c1ccccc1 | -33.4% | 
O=S(=O)(NCCO)c1cc[c]([Sb](=[O])([OH])[OH])cc1 | 14.4% [at 11.4 µM] | 
CCCn1c(C)c(C(=O)c2ccc3ccccc3c2)c2ccccc21 |  | 2 µM (active)
COc1ccccc1CC1C(=O)C2CCN1CC2 (stereo not drawn) | -29.3% | 
CC[C@H](CO)NC(=O)[C@@H]1C=C2c3cccc4c3c(cn4C)C[C@@H]2N(C)C1 | -2.92% | 
C=C(C)[C@H]1CN[C@H](C(=O)O)[C@@H]1CC(=O)O | 28% | 
N[C@H](CCCP(=O)(O)O)C(=O)O | -8.91% | 
CC1CN=C(Nc2cccc3ccccc23)S1 (stereo not drawn) |  | 3.98 µM (active)
C[N+]1(C)C2CC[C@H]1CC(OC(=O)[C@@H](CO)c1ccccc1)C2 (stereo partly drawn) | 14.6% [at 11.4 µM] | 
CC(=O)N[C@@H]1CCSC1=O | 14.5% [at 25.6 µM] | 
COc1cc2ccccc2c2cc([N+](=O)[O-])oc12 | -34.1% [at 11.4 µM] | 
O=C(O)[C@H]1[C@H](C(=O)O)[C@H]2CC[C@@H]1O2 | 5.08% | 
O=C(COc1ccc2ccccc2c1)N1CCN(CC2CC3C=CC2C3)CC1 (stereo not drawn) |  | 10 µM (active)

SMILES | activity, negative = inhibition | AC50
CC[N+](CC)(CCNC(=O)C(=O)NCC[N+](CC)(CC)Cc1ccccc1Cl)Cc1ccccc1Cl | 15.6% | 
N#Cc1ccc(CN2CC[C@@]3(CCCN(C(=O)Oc4ccccc4)C3)C2)cc1 | -34.6% | 
CCC(=O)O[C@@](Cc1ccccc1)(c1ccccc1)[C@@H](C)CN(C)C | 15.8% [at 25.6 µM] | 
Nc1nnnn1CCO | 28.1% [at 11.4 µM] | 
COC(=O)C[C@](O)(CCCC(C)(C)O)C(=O)O[C@@H]1C(OC)=C[C@]23CCCN2CCc2cc4c(cc2[C@H]13)OCO4 | -41% | 
O=C(O)c1nn(Cc2ccc(Cl)cc2Cl)c2ccccc12 | -10% | 
NP(N)(=O)NC(=O)c1ccc(F)cc1 | 3.06% | 
C[As+](C)(c1ccc(Br)c([N+](=O)[O-])c1)c1ccc(Br)c([N+](=O)[O-])c1.O=[N+]([O-])O | 27.9% [at 11.4 µM] | 
C[C@]12CC[C@@H]3[C@H](CCC4=CC(=O)CC[C@]43C)[C@]1(O)CC[C@@]2(O)C(=O)CO | 24.8% [at 11.4 µM] | 
O=C(O)CCCc1ccc(N(CCCl)CCCl)cc1 | -15% [at 25.6 µM] | 
CC(C)N[C@@H](C)Cc1ccc(I)cc1 |  | inactive
C[N+](C)(C)CCCCCC[N+](C)(C)C | 29.6% | 
N#Cc1ccc(CN2CCC3(CC2)CCN(C(=O)Oc2ccccc2)CC3)cc1 | -13% | 
CC(=O)N1CCC2(CC1)CC(=O)c1cc(OCC(=O)N3CCN(C)CC3)ccc1O2 | 11.3% | 
NS(=O)(=O)C[C-]1C=C[CH]([Sb-]([Cl])([Cl])([Cl])([Cl])[Cl])C=C1.c1ccncc1 (stereo not drawn) | 12.8% [at 11.4 µM] | 
CCOc1ccc(C2C(C#N)=C(N)Oc3c2c(=O)oc2ccccc32)cc1 (stereo not drawn) |  | 5.62 µM (active)
CN(N=O)C(=O)N[C@H]1C(O)OC(CO)[C@@H](O)[C@H]1O (stereo partly drawn) |  | 7.94 µM (active)
NC[C@H](O)c1ccc(O)cc1 |  | inactive
C[C@@H](Cc1cccc(C(F)(F)F)c1)NCCCc1ccccc1 |  | 1.26 µM (active)
CCCCn1c(O)c(C(CC)=NCc2ccc(F)cc2)c(=O)[nH]c1=O |  | 7.08 µM (active)
C[C@@H]1O[C@@H](O[C@H]2C[C@@H](O)[C@]3(CO)[C@@H]4[C@@H](O)C[C@]5(C)[C@H](C6=CC(=O)OC6)CC[C@@]5(O)[C@H]4CC[C@@]3(O)C2)[C@H](O)[C@H](O)[C@@H]1O | -5.19% | 

SMILES | activity, negative = inhibition | AC50
CC(=O)OC1=CC2=CC[C@H]3[C@H]4CCC(=O)[C@@]4(C)CC(=O)[C@]3(S)[C@]2(C)CC1 | -14.8% [at 11.4 µM] | 
CC(C)C(=O)CP(=O)(O)O | 8.85% [at 11.4 µM] | 
O=C(Nc1ccccc1)N1CCC2(CC1)CCN(C(=O)Oc1ccccc1)CC2 | -36.7% | 
N[C@@H](CSC1c2ccccc2-c2ccccc21)C(=O)O | -32.5% [at 11.4 µM] | 
C[C@@H](N)Cn1ccc2cc(F)c(Cl)cc21 | -25.1% | 
Cc1ccc(S(=O)(=O)N[C@@H](CCCCN)C(=O)CCl)cc1 | -18.9% | 
CCNC(=O)[C@@H]1O[C@@H](n2cnc3c(N)ncnc32)[C@H](O)[C@H]1O | -29.8% | 
Cc1cc2c(C(C)C)c(O)c(O)c(C=O)c2c(O)c1-c1c(C)cc2c(C(C)C)c(O)c(O)c(C=O)c2c1O | -44.4% | 
COC1=C[C@H]2C3=C([C@H]2C1=O)[C@H](NC(C)=O)CCc1cc(OC)c(OC)c(OC)c13 | -15.4% [at 25.6 µM] | 
CC(=O)[C@@H]1CC[C@@H]2[C@@H]3CCC4=CC(=O)CC[C@@]4(C)[C@H]3CC[C@]21C | -32.5% [at 25.6 µM] | 
C/C(=C\c1ccc(N(C)C)cc1)[N+](=O)[O-] |  | 14.1 µM (active)
CC(C)c1ccc(C(c2c(O)c3ccccc3oc2=O)c2c(O)c3ccccc3oc2=O)cc1 | -40.6% [at 11.4 µM] | 
COc1ccc(Cn2c(N)c(C(=O)NCc3ccco3)c3nc4ccccc4nc32)cc1 |  | 2.51 µM (active)
CCN1CCN(S(=O)(=O)c2ccc(Cl)nc2)CC1 | -21.4% | 
CC(C)(C)C(=O)CP(=O)(O)O | 34.5% [at 11.4 µM] | 
CC[N+](CC)(CCCNC1=CC(=O)C(NCCC[N+](CC)(CC)Cc2ccccc2)=CC1=O)Cc1ccccc1 | -21.1% | 
CC(C)CCn1c(N)c(C(=O)NCc2cccs2)c2nc3ccccc3nc21 |  | 2.51 µM (active)
C=C(C)[C@H]1CC[C@]2(CO)CC[C@]3(C)[C@@H](CC[C@H]4[C@@]5(C)CC[C@@H](O)C(C)(C)[C@@H]5CC[C@@]43C)[C@H]12 | 33.7% [at 25.6 µM] | 
C=CCN1CCc2cccc3c2[C@@H]1Cc1ccc(O)c(O)c1-3 | -54% | 
C/C(=N\OC(=O)NC(C)C)c1sc(-c2ccc(Cl)cc2)nc1C |  | 5.01 µM (active)
